Compound activity from PubChem.
Nrf2 activator: activators of Nrf2 (ARE) signaling | AREc32 ARE-luciferase reporter (MCF7-derived line), luminescence, 24 h | Potency, µM (highest dose often 46.1 µM), inactives show at the top dose activation, hits mostly activators | AID 624171 | 410,000 compounds, 0.31% hits; further: % of control where 0% means no effect; nearly all actives have a fitted effect of over 65% in size
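Luminescent ARE reporter assay in AREc32_Fluc cells: overnight plating at 37 deg C, 24 hr compound incubation, Steady-Glo added, 30 min RT before reading.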
ELG1 repair inh: ELG1-dependent DNA repair inhibition; HEK293T ELG1-luciferase reporter, luminescence, 16 h; DNA damage induced by 5-fluorouridine; Potency, µM (doses to about 46.1 µM), without a hit: at the highest dose activity change, negative = inhibition, usual class: inhibitors; 330,000 compounds, 2.3% hits; further: on the % scale 0 is the no-effect control and ±100 the full control effect; nearly all actives have a fitted effect of over 55% in size
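5-Fluorouridine DNA damage + compound/DMSO, 2,000 cells/well, 16 h, 37 °C/5% CO2. ONE-Glo, 30 min RT, luminescence. Readout = decrease in reporter signal.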
A549 tox: kills or reduces viability of A549 cells in Nrf2 counter-screen; Potency, µM (doses to about 46 µM), without a hit: at the highest dose activity change, negative = cytotoxicity, actives largely listed as inhibitors; A549 ARE-Fluc cells, CellTiter-Fluor viability, 18-24 h; 390,000 compounds, 0.16% hits; further: on the % scale 0 is the no-effect control and ±100 the full control effect
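A549 ARE-Fluc cells in 5% FBS OPTI-MEM, 5000 cells/well, rested 2 h then exposed to compounds in concentration-response for 18-24 h at 37 °C. Viability by CellTiter-Fluor fluorescence (Ex 405/Em 525) after 30 min; luciferase luminescence (BugLite, 15 min, RT) read afterwards.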
Nrf2 block: inhibitors of Nrf2 signaling; Potency, µM (series often up to 46 µM), for inactives: top-dose activity change, negative = inhibition, most hits filed as inhibitors; A549 ARE-Fluc reporter, luciferase luminescence, 18-24 h; AID 504444; 360,000 compounds, 2.1% hits; further: on the % scale 0 is the no-effect control and ±100 the full control effect; nearly all actives have a fitted effect of over 60% in size
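Concentration-response testing used A549 ARE_Fluc cells at 5000 cells/well. Following an 18-24 h compound incubation, viability was read by fluorescence (Ex 405/Em 525) and luciferase output by luminescence.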
IDH1 R132H inh: inhibitors of human mutant IDH1 R132H | Potency, µM (titrated, usually from 76.6 µM), for the others: at the top dose activity change, negative = inhibition, actives largely listed as inhibitors | O75874 | IDH1-R132H enzyme, NADPH consumption, diaphorase/resazurin fluorescence | 390,000 compounds, 0.093% hits; further: on the % scale 0 is the no-effect control and ±100 the full control effect; nearly all actives have a fitted effect of over 65% in size
Target sequence (O75874 whole entry R132H, stated change not applied): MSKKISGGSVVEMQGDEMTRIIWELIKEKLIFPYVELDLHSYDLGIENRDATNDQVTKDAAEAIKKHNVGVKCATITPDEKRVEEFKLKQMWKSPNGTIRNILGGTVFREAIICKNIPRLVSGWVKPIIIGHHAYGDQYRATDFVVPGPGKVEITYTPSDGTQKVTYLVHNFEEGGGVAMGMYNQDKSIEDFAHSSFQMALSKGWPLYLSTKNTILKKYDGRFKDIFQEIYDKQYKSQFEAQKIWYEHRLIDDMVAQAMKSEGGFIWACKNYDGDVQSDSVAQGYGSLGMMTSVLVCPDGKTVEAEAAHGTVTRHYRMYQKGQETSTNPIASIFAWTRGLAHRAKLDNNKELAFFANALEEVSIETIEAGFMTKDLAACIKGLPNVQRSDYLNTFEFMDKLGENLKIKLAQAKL
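IDH1-R132H (0.5 ug/mL) preincubated 30 min with compound, then NADPH (0.016 mM) and alpha-KG (2 mM) added; 80 min at RT, pH 7.5. Remaining NADPH coupled via diaphorase/resazurin to fluorescence (540/590 nm); concentration-response curves normalized to no-enzyme control.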
* marks the source's active call; other numbers are inactive results. The list is not random: actives were taken first. Their share in the collection is about 3.8%. The call rests on the fitted dose curve; in most records, active means well fitted curve in the direction sought with a large enough effect; inconclusive means small, poorly fitted or top-dose-only effect, or another doubt; inactive means no such curve, though single readings can be large; an effect the other way counts as inactive or inconclusive. Potency means the concentration at half of the fitted maximal effect.

Screening Nc1nc(N)c(-c2cccc(C(F)(F)F)c2)c(Cc2cccc(C(F)(F)F)c2)n1 returned Nrf2 activator 3%, A549 tox 2%, Nrf2 block 15µM* and IDH1 R132H inh 4%.
Screening CCN1C(C(=O)c2ccccc2)=C(OC(=O)COc2ccc(C)cc2)c2ccccc2S1(=O)=O returned Nrf2 activator -1%, A549 tox inconclusive, Nrf2 block 23µM* and IDH1 R132H inh -10%.
Screening O=C(C=Cc1cccs1)c1ccc(Cl)s1 returned Nrf2 activator 22µM*, A549 tox -3%, Nrf2 block 5% and IDH1 R132H inh 7%.
`CCn1cc(-c2cc(C(=O)O)c3ccccc3n2)cn1` gave Nrf2 activator 4%, ELG1 repair inh 10%, A549 tox -4%, Nrf2 block 18µM* and IDH1 R132H inh 3%.
`Cc1ccc(S(=O)(=O)Nc2ccc(O)c3ccccc23)c(C)c1` gave Nrf2 activator -3%, ELG1 repair inh 16µM*, A549 tox -23%, Nrf2 block -24% and IDH1 R132H inh 16%.
`CCCSC(=S)c1c(C)[nH]n(-c2ccccc2)c1=O` gave Nrf2 activator 0%, ELG1 repair inh 13µM*, A549 tox -14%, Nrf2 block inconclusive and IDH1 R132H inh 9%.
COc1ccc(NC(=O)N(CCC(C)C)C(C)c2cccs2)c(OC)c1 (stereo not drawn) was read as Nrf2 activator 3%, A549 tox 4% and IDH1 R132H inh 0%.
Screening O=[S+]([O-])(c1cc2ccccc2o1)N1CCN([S+](=O)([O-])c2c(F)cccc2F)CC1 returned A549 tox -3% and Nrf2 block -11%.
Cc1cc(Br)ccc1NC(=O)CN(C)C(=O)C1CCN(c2ncnc3sc(C)c(C)c23)CC1 was read as Nrf2 activator 0%, A549 tox 21µM*, Nrf2 block inconclusive and IDH1 R132H inh -2%.
For O=c1c(-c2ccco2)[n+]([O-])c2ccccc2n1OCc1ccccc1F the results were Nrf2 activator inconclusive, ELG1 repair inh -19%, A549 tox inconclusive, Nrf2 block inconclusive and IDH1 R132H inh 2%.
`O=C(c1ccc(S(=O)(=O)Nc2ccccc2)cc1)N1CCCC(C(F)(F)F)C1` (stereo not drawn) gave Nrf2 activator 0%, ELG1 repair inh -4%, A549 tox inconclusive, Nrf2 block 26µM* and IDH1 R132H inh -6%.
O=[N+]([O-])c1ccc(Oc2ccc(S(=O)(=O)N3CCOCC3)cc2)cc1 was read as Nrf2 activator 1%, ELG1 repair inh -15%, A549 tox -3%, Nrf2 block 26µM* and IDH1 R132H inh 4%.
Screening Cc1ccc(S(=O)(=O)/N=C(\CCl)N2CCOCC2)cc1 returned Nrf2 activator inconclusive, ELG1 repair inh 15µM*, A549 tox -16%, Nrf2 block inconclusive and IDH1 R132H inh 2%.
For O=C(c1ccc(Cn2cc(Cl)c([N+](=O)[O-])n2)cc1)N1CCN(Cc2ccccc2)CC1 the results were Nrf2 activator 5%, ELG1 repair inh -18%, A549 tox -11%, Nrf2 block 21µM* and IDH1 R132H inh 2%.
Screening C=C[C@H]1CN2CCC1C[C@@H]2C(O)c1ccnc2ccc(OC)cc12 (stereo partly drawn) returned A549 tox -1% and Nrf2 block 9%.
CCN(CC)c1c([N+](=O)[O-])c(=O)n(C)c2ccccc12 was read as Nrf2 activator 0%, ELG1 repair inh 12%, A549 tox 6%, Nrf2 block -14% and IDH1 R132H inh 12%.
For COc1ccccc1NC(=S)N(Cc1ccco1)Cc1cc2cc(C)ccc2[nH]c1=O the results were Nrf2 activator 4%, ELG1 repair inh 16µM*, A549 tox 0%, Nrf2 block 9% and IDH1 R132H inh 5%.
`O=C(Nc1cc(C(F)(F)F)ccc1N1CCOCC1)c1n[nH]c(=O)c2ccccc12` gave Nrf2 activator 4%, ELG1 repair inh 0%, A549 tox -15%, Nrf2 block -15% and IDH1 R132H inh 12µM*.
